This is a sample that favours compounds with a hit; in the whole collection about 3.4% have one here.
PGC1a acetyl inh – modulators of PGC1a acetylation; actives 0.17% (n = 350,000); inhibition, % at 15.6 µM; AID 651687; U2OS PGC1a acetylation, AlphaScreen anti-acetyl-lysine; with virally co-expressed GCN5 acetyltransferase;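 active = every replicate shows inhibition of at least 40%; inconclusive = mean inhibition at least 40% but some replicate below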;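 note: 0% = neutral control wells and 100% = positive control wells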
rRNA inh HTS – inhibitors of bacterial rRNA selective over humanized ribosomes. E. coli WT GFP vs humanized-ribosome RFP mutants, fluorescence, 24 h; hits give low values; DMSO median 0, no signal -100. GFP signal change (wild-type ribosome), % (no concentration beside the values). actives 1.6% (n = 350,000);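 active = significant combined selectivity score with lowered wild-type GFP, culture density cut under 30%, mutant RFP and density less affected; inactive = any of these conditions unmet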
SIRT5 block – blocks human SIRT5 desuccinylation of peptide | Q9NXA8 | actives 1.1% (n = 330,000) | AID 652115 | Purified SirT5, succinyl-peptide AMC, trypsin-coupled fluorescence | inhibition, % at 15 µM; in the data active = inhibition above about 15%; inconclusive = no clear call, values can overlap the other calls
Target sequence (Q9NXA8 whole entry, looked up): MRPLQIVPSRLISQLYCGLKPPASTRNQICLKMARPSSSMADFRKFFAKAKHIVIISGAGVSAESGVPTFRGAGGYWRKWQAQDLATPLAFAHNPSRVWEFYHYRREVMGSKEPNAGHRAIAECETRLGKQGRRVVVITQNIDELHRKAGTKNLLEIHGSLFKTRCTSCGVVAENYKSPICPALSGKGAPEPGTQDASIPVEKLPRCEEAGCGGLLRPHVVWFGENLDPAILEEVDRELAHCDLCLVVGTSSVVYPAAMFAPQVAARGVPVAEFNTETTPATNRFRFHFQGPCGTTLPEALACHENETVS
LGR2 inh – Drosophila LGR2 receptor signaling inhibition; inhibition, % at 9.99 µM; actives 0.35% (n = 380,000); HEK293 LGR2, CRE-luciferase, bursicon-stimulated, 4 h; AID 720647;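 active = drop in luminescence signal, shown as inhibition above about 50% in the replicate tests, limit read from the data, passing the limit was not always enough; inconclusive = probably only some replicates passing the limit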;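 note: agonist challenge used bursicon conditioned medium at about half maximal strength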
PAX8 reporter – PAX8 transcriptional activity inhibition; RMG-I TPO-luciferase reporter, SteadyGlo, 24 h; inhibition, % at 12.6 µM; actives 1.2% (n = 360,000); AID 652154;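 active = mean replicate inhibition at least 60% with every replicate also reaching 60%; inconclusive = only one of the two criteria is met; inactive = mean below 60% and not all replicates reaching 60%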;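 note: luciferase light reporting Pax8 driven TPO promoter activity; plate controls were median of neutral control wells for no effect and mitoxantrone controls for full effect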
EWS-Fli inh – inhibitors of EWS/Fli oncoprotein transcriptional activity. A673 NR0B1-luciferase reporter, viability-normalised. AID 651661. inhibition, % at 12.6 µM. actives 0.67% (n = 350,000);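 active = mean inhibition of at least 50% after viability correction, with every replicate also passing that limit; inconclusive = mean reaches 50% but only one of two replicates passes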;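 note: firefly luciferase signal divided by Alamar Blue viability fluorescence both relative to DMSO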
AID977621 – growth inhibition of wild-type GFP E. coli, dose response, H69 mutant RFP, cherry-pick. shares compounds with rRNA inh HTS. E. coli wild-type GFP strain growth, fluorescence, 24 h. activity change, negative = inhibition at 50 µM. 1,900 tested, under 10 active. AID 977621;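 active = Wild-type ribosome reporter drop at least double the humanized mutant ribosome reporter drop, growth loss under a set limit; inconclusive = no clear call, values can overlap the other calls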;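 note: wild-type GFP and H69 mutant RFP strains grown together 50/50 in each well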
AID977628 – E. coli growth inhibition, wild-type GFP versus h24 humanized RFP strain, dose response, h24 mutant RFP vs wild-type GFP, cherry-pick; shares compounds with rRNA inh HTS; E. coli WT GFP strain growth, fluorescence, 24 h; activity change, negative = inhibition at 50 µM; 1,900 tested, under 10 active; AID 977628;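 active = compound lowering the normal-ribosome reporter at least twice as much as the humanized-ribosome reporter, growth loss under a set limit; inconclusive = no clear call, values can overlap the other calls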;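 note: wild-type GFP and h24 humanized RFP strains co-cultured 1 to 1 per well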
Starred values were filed as active, the others as inactive; ? = inconclusive; · = no result shown; ! = repeats disagree.

SMILES | PGC1a acetyl inh | rRNA inh HTS | SIRT5 block | LGR2 inh | PAX8 reporter | EWS-Fli inh | AID977621 | AID977628
CCCN(C)C[C@H]1OCCCC[C@H](C)Oc2ccc(NC(=O)c3ccccc3)cc2C(=O)N([C@@H](C)CO)C[C@H]1C | 0 | 1 | -2 | 6 | 6 | 1 | · | ·
CO[C@@H]1CC[C@@H]2CCN(C)C(=O)C[C@@H](c3ccccc3)CN(C)C(=O)c3cc(C#N)ccc3OC[C@@H]1O2 | · | -1 | · | 16 | -6 | 0 | · | ·
CCCn1c(NCc2ccc3c(c2)OCO3)nc2ccccc21 | -18 | -22* | 0 | -13 | · | -21 | · | ?
C[C@H]1CN([C@@H](C)CO)C(=O)c2cc(C#CC3CCCCC3)cnc2O[C@@H]1CN(C)S(C)(=O)=O | -6 | -2 | 3 | 8 | 12 | 7 | · | ·
Cc1ccc(OCC(=O)NNC(=O)[C@@H]2CCCC[C@@H]2C(=O)O)c(Br)c1 | 3 | 3 | -3 | -9 | · | -6 | · | ·
O=C(C[C@@H]1CC[C@H]2[C@@H](COC[C@H](O)CN2S(=O)(=O)c2ccccc2)O1)Nc1ccccc1 | 2 | -4 | -3 | -1 | 21 | -8 | · | ·
C[C@@H]1CN([C@H](C)CO)S(=O)(=O)c2ccc(C3=CCCC3)cc2O[C@@H]1CN(C)S(=O)(=O)c1ccc(F)cc1 | -2 | -1 | 0 | 17 | · | 7 | · | ·
C[C@@H]1CCCCO[C@H](CN(C)S(=O)(=O)c2ccccc2)[C@H](C)CN([C@@H](C)CO)C(=O)c2cc(NC(=O)Cc3ccccc3)ccc2O1 | 13 | -2 | 8 | 10 | -1 | -3 | · | ·
C[C@@H]1CN([C@@H](C)CO)C(=O)c2cc(-c3cccnc3)cnc2O[C@H]1CN(C)C(=O)C1CCCCC1 | 10 | 1 | · | -7 | · | -6 | · | ·
CCN1[C@@H]2c3ccc(C4=CCCCC4)c(=O)n3C[C@H]1[C@H](CO)[C@H]2C(=O)N1CCOCC1 | · | 1 | -5 | -12 | · | 3 | · | ·
COc1ccc(OC2C(=O)N(Cc3ccc4c(c3)OCO4)C2c2cccs2)cc1 (centres undefined) | -15 | -22* | -4 | 22 | · | · | -16 | ·
O=C1CCCc2ccccc2N1Cc1ccccc1 | · | -28* | 3 | 13 | 3 | 2 | -7.9 | -12
COc1ccc(S(=O)(=O)Nc2ccc3c(c2)C(=O)N([C@H](C)CO)C[C@@H](C)[C@@H](CN(C)S(=O)(=O)c2ccc(Cl)cc2)OCCCC[C@@H](C)O3)cc1 | -22 | 0 | 11 | 9 | 31 | 13 | · | ·
COCC(=O)N1CC2(C1)[C@@H](c1ccccc1)[C@H](CO)N2C(=O)c1ccncc1 | · | 2 | · | · | · | · | · | ·
Cc1cccc(SCC(=O)Nc2ccccc2[N+](=O)[O-])c1 | · | -26* | 2 | -12 | -12 | 1 | -4.3 | -15
COc1ccc(C2CC(c3ccc(Br)cc3)=NN2C(=O)CN2CCCC2)cc1 (centres undefined) | · | -19* | -3 | -12 | ? | 0 | -3.5 | ?
CN(C)C(=O)C[C@H]1C=C[C@H](NC(=O)C2CCC2)[C@@H](CO)O1 | 4 | 4 | 1 | -1 | -16 | -5 | · | ·
Cn1c(NC(=O)C[n+]2cc(-c3ccc(Cl)cc3)n3c2CCC3)cc(=O)n(C)c1=O | · | 15 | 4 | 8 | 18 | 2 | · | ·
CC1CCc2c(sc3ncn4c(SCC(=O)NCc5ccco5)nnc4c23)C1 (centres undefined) | 23 | -20* | 1 | 13 | · | 12 | -11 | -8.4
CC(=O)c1ccc(N2CCN(C(=O)C3CCN(S(=O)(=O)c4ccc5c(c4)CC(C)N5C(C)=O)CC3)CC2)cc1 (centres undefined) | -16 | -19* | -1 | -5 | -24 | 0 | -14 | ·
O=C(c1ccccc1)N(c1ccccc1)c1nccc2ccccc12 | -5 | -28* | · | 10 | 13 | -8 | -5.5 | ·
O=C(c1cccnc1)N1CC[C@@H]2[C@H](CO)Nc3ccc(-c4ccc(F)cc4)cc3[C@@H]21 | 2 | -2 | 5 | 16 | -3 | 0 | · | ·
COc1ccc2c3c(n(C)c2c1)[C@H](CO)N(C(=O)c1ccc(F)cc1)CC31CCN(CC2CCOCC2)CC1 | · | 0 | 0 | 23 | · | -12 | · | ·
NC(=O)c1cccnc1Oc1ccc(Cl)cc1Cl | -5 | -31* | 1 | 9 | -14 | 3 | -6.9 | -13
CC(=O)N1c2c(cc(Br)cc2S(=O)(=O)N2CCCCC2)CC1C (centres undefined) | 9 | -19* | -6 | -7 | -5 | 5 | · | -6.5
SMILES | PGC1a acetyl inh | rRNA inh HTS | SIRT5 block | LGR2 inh | PAX8 reporter | EWS-Fli inh | AID977621 | AID977628
CC(=O)Nc1cccc(-c2cn3ccccc3n2)c1 | · | 3 | -7 | -31 | -71 | -46 | · | ·
CCOc1cc(CNc2ccc(Br)cc2)cc(Br)c1OCC(=O)NC(C)(C)C | 2 | 1 | -4 | 15 | · | 10 | · | ·
CCn1c2ccccc2c2cc(NC(=O)c3cc(OC)c(OC)c(OC)c3)ccc21 | 25 | -10 | -2 | -10 | · | 39 | · | ·
COc1cccc(-c2ccc(C3[C@@H]4CN(C(=O)C5CCC5)C[C@H]3N4)cc2)c1 (some centres undefined) | -15 | -3 | -3 | -2 | · | -7 | · | ·
CCOC(=O)c1ccc(NC(=O)COc2ccc(CNCCO)cc2OCC)cc1 | · | -24* | -7 | -10 | 18 | 3 | -11 | -4.7
C[C@@H]1CN([C@@H](C)CO)S(=O)(=O)c2ccc(C3=CCCC3)cc2O[C@H]1CN(C)CC1CCCC1 | 1 | -10 | 5 | 4 | 6 | -21 | · | ·
O=C(O)CSc1nc2ccccc2n1C1CCCCC1 | -40 | -22* | -2 | -9 | 10 | 7 | -9.2 | ·
C=CCn1c(SCC(=O)N2CCCC2=O)nc2sc(CC)cc2c1=O | 11 | -23* | -1 | -25 | -9 | 0 | -18 | ?
C=CCN(CC=C)C(=O)c1ccc2nc(Cc3ccc(OC)c(OC)c3)oc2c1 | 5 | -33* | 1 | -16 | -40 | -9 | · | ?
O=C(Nc1ccccc1)N1CCCCN2[C@@H](CO)[C@H](c3ccc(Br)cc3)[C@@H]2C1 | -12 | -23* | -1 | -2 | -11 | 15 | · | ?
CCOC(=O)C1=C(CC)Nc2ccccc2N=C1NC(=O)CCNC(C)=O | -2 | 7 | 0 | 7 | -6 | 4 | · | ·
CC(C)C[C@@H](CSc1ccccc1)N1CCN(CC(C)C)CCC1=O | -11 | -23* | · | -38 | -167 | -88 | ? | ·

Screening data: PubChem, Broad Institute
